Source: PubChem BioAssay AID1946 (Johns Hopkins Ion Channel Center, 2009)
Screen size: about 2,400 compounds; about 180 (7.5%) were called active. For the sample, actives were picked, then their nearest neighbours and some compounds at random. A number with no mark means an inactive call.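 How the source made its calls: active means readout below zero, meaning a drop past 3 SD under the dofetilide-free negative control mean; inactive means the rest.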

These compounds were tested against Potassium voltage-gated channel subfamily KQT member 2 (Rattus norvegicus) (UniProt O88943) (assay: rat KCNQ2 channel inhibition by compounds alone, confirmation, counter-screen for hERG block protector project, cell-based, CHO, FluxOR thallium flux (AID 1946)). Conditions: CHO-KCNQ2 cells, FluxOR thallium flux fluorescence; at 10 µM; hits give low values; zero marks the 3-SD hit cutoff.
Sequence of Potassium voltage-gated channel subfamily KQT member 2 (Rattus norvegicus) (O88943 whole entry, looked up): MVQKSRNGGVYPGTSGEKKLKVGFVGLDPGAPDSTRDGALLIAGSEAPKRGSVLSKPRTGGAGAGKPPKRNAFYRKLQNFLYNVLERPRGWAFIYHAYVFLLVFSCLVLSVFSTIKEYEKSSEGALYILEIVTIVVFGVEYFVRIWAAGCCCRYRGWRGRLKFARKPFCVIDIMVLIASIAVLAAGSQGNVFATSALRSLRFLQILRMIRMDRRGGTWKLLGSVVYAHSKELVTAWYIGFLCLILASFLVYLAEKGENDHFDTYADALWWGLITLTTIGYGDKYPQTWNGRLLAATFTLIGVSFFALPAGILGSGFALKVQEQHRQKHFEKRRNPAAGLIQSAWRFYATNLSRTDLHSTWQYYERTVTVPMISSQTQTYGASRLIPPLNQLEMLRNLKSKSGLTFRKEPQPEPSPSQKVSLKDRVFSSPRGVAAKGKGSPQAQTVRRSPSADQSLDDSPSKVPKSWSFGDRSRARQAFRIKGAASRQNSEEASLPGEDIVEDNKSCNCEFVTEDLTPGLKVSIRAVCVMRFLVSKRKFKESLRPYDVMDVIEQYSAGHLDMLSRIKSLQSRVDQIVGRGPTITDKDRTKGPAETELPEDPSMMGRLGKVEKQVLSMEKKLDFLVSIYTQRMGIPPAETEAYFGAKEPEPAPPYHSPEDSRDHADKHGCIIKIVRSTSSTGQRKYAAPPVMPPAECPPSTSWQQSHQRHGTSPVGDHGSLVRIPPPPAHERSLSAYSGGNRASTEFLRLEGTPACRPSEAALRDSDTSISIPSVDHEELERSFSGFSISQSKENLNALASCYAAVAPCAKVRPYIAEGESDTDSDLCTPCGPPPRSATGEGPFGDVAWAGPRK

| Structure (SMILES) | activity change vs negative control |
| --- | --- |
| Cc1nn(CC(=O)Nc2ccc(C(=O)N3CCCC3)cc2)c(=O)c2ccccc12 | 32.9% |
| CC(C)(C)OC(=O)NCCCC(CCCNC(=O)OC(C)(C)C)C(=O)O | -1.1% (active) |
| CC(=O)/C=C1/C(=O)Nc2ccccc21 | -4.4% (active) |
| Cc1ccc(S(=O)(=O)N2CCOCC2)cc1NC(=O)CSc1nc2ccccc2c(=O)n1Cc1ccccc1 | 13.7% |
| O=C(O)C1C2CCC(O2)C1C(=O)Nc1ccc(F)c(Cl)c1 (stereo not given) | 10.3% |
| Cc1cc2ccccn2c1C(=S)NC(=O)c1ccccc1 | 68.1% |
| C/C(=C/CCC(C)[C@H]1CC[C@@]2(C)C3=C(CC[C@]12C)[C@@]1(C)CCC(=O)C(C)(C)[C@@H]1CC3)C(=O)O (stereo not given in full) | -13.3% (active) |
| ON/C=N/C(=S)Nc1ncc(C(F)(F)F)cc1Cl | 49.3% |
| Cc1ccc(NC(=O)c2ccc(CNS(=O)(=O)c3cccc(C(F)(F)F)c3)cc2)cc1 | 8.1% |
| S=c1nc(-c2ccccc2)[nH]n1-c1ccccc1 | 73.2% |
| Cc1ccc(C(=O)NNc2cc(N3CCCC3)nc(N3CCCC3)n2)cc1 | 39.7% |
| C=CCn1c(=S)[nH]c2sc3c(c2c1=O)CCC3 | 64.2% |
| S=c1[nH]c2cc(Cl)ccc2s1 | 121% |
| O=C(/C=C/c1ccccc1)Nc1ccc(S(=O)(=O)N2CCOCC2)cc1 | 2% |
| c1ccc(-c2n[nH]c(-c3ccccn3)n2)cc1 | 20.5% |
| O=C(COc1ccccc1)NC(=S)N1CCc2ccccc21 | 25.7% |
| O=C(CCC(=O)Nc1ccccc1)NNC(=O)c1ccco1 | 3.9% |
| CCCOc1ccc(C(=O)NNC(=S)NC(=O)c2cccs2)cc1 | -12.7% (active) |
| Cc1ccc(NS(=O)(=O)c2cn(C)c(=O)n(C)c2=O)c(C)c1 | 14.1% |
| C=CCOc1ccccc1/C=c1\sc2nc(=O)c(C)nn2c1=O | 6.3% |
| CC(=O)c1ccc(S(=O)(=O)NCc2ccc(C(=O)N(C)CC(=O)Nc3cccc(F)c3)cc2)cc1 | 5.5% |
| O=C(CCc1ccccc1)NC(=S)Nc1cc(C(F)(F)F)ccc1N1CCOCC1 | -15.9% (active) |

| Structure (SMILES) | activity change vs negative control |
| --- | --- |
| CN(Cc1ccccc1)C(=S)NC(=O)c1cccs1 | 31.2% |
| COc1ccc(CC(=O)Nc2ccc(-c3noc(-c4ccccc4OC)n3)cc2)cc1 | 7% |
| Cc1cc(C)c2nc(NC(=O)CN3C(=O)NC4(CCCC4)C3=O)sc2c1 | 18.8% |
| CC(=O)OCC1O[C@@H](O[C@@H]2C[C@H]3C(C)(C)[C@H](OC(C)=O)CC[C@]3(C)[C@H]3CC[C@]45C[C@]4(CC[C@H]5[C@@H](C)C[C@@H](O)[C@H](O)C(C)(C)O)[C@@]32C)[C@H](O)[C@@H](O)[C@@H]1O (stereo not given in full) | 32.4% |
| Cc1cc(C)cc(OCc2nnc(SCC(=O)Nc3ccccc3)o2)c1 | -2.3% (active) |
| CCOc1cc(N2CCOCC2)c(OCC)cc1NC(=O)Cn1nc(C)c([N+](=O)[O-])c1C | 12.9% |
| Cc1cccc(NC(=S)NC(=O)c2ccc(Br)o2)c1C | 27.3% |
| CCOC(=O)c1sc2ncnc(NCC(c3cccs3)N(C)C)c2c1C (stereo not given) | 61% |
| CCN(C(=S)NC(=O)c1ccccc1Br)C1CCCCC1 | 93.4% |
| Cc1cc(C)cc(NC(=O)CSc2nnc(CN3CCOCC3)n2C)c1 | 48.6% |
| CCOC(=O)C1CCN(C(=O)COC(=O)c2nn(C)c(=O)c3ccccc23)CC1 | 8.5% |
| CCc1cc2c(=O)n(CCC(C)C)c(=S)[nH]c2s1 | 83.4% |
| CCOC(=O)Cc1nc2ccccc2o1 | 11.7% |
| O=C(O)COc1ccc(NC(=O)c2ccc3c(c2)C(=O)N(C2CCCCC2)C3=O)cc1 | 21.1% |
| O=C(CN1CCCCCC1)Nc1ccc(Oc2ccccc2)cc1 | 3.4% |
| COc1ccc(C(=O)NC(=S)N(Cc2ccccc2)Cc2ccccc2)cc1 | 51.4% |
| COc1cccc(C(=O)Nc2cccc(-c3ccc(N4CCOCC4)nn3)c2)c1 | 5.2% |
| CCOc1ccc(C(=O)NC(=S)N(Cc2ccccc2)Cc2ccccc2)cc1 | 15.8% |
| CN(Cc1ccsc1)C(=O)CCc1nnc(Cc2c[nH]c3ccccc23)o1 | 10.6% |
| OC(CNCCc1ccc(C(F)(F)F)cc1)COc1cccc2ccccc12 (stereo not given) | -18.2% (active) |
| O=C(NC(=S)N1CCCC(C(F)(F)F)C1)c1ccc(F)cc1 (stereo not given) | 46.1% |
| Cc1ccc(/C=C/C(=O)C2C(=O)c3ccccc3C2=O)cc1 | 69.5% |

| Structure (SMILES) | activity change vs negative control |
| --- | --- |
| COc1ccccc1C(=O)NNC(=O)C(=O)Nc1ccc(C)cc1 | 162% |
| O=C(Nc1cccnc1)c1ccc(COc2cc(Cl)ccc2Cl)o1 | -5.5% (active) |
| COC(=O)CSc1nnc(COc2ccc3ccccc3c2)o1 | 11.8% |
| COC(=O)Cn1c(=O)c(=O)n(CC(=O)OC)c2ccccc21 | -3.8% (active) |
| O=C(NCc1cccnc1)c1ccc(NS(=O)(=O)c2ccc(F)cc2)cc1 | 17% |
| O=C(CNCC1CCCO1)N1CCCCCC1 (stereo not given) | 8.2% |
| COc1ccc(NC(=O)C(=O)NNC(=O)COc2ccc(Cl)cc2)c(OC)c1 | 38.6% |
| CCOC(=O)c1c(-c2ccccc2)csc1NC(=S)NC | 42% |
| O=C(COc1ccc([N+](=O)[O-])cc1)Nc1cccnc1 | -4.2% (active) |
| O=C(Cn1c(=O)c2cccn2c2ccccc21)NCCc1ccc(Cl)cc1 | -3.5% (active) |
| COC(=O)c1ccc(C2C(C#N)=C(N)Oc3cc(O)ccc32)cc1 (stereo not given) | 12.7% |
| Cc1ccc(S(=O)(=O)N2CCOCC2)cc1NC(=O)COC(=O)c1cccnc1Cl | -1.4% (active) |
| COc1ccc(C(=O)CC(=O)C(=O)Nc2ccc(C)cc2Cl)cc1 | 39.7% |
| O=C(NC(=S)Nc1ccccc1)c1csnn1 | 105% |
| CCOc1ccc2nc(N3C(=O)/C(=C/c4ccc(Cl)cc4)NC3=S)sc2c1 | 6.5% |
| COc1ccc(/C=C/C(=O)NC(=S)NNC(=O)c2cccs2)cc1 | 6.5% |
| O=C(NC(=S)Nc1cc(C(F)(F)F)ccc1Cl)c1ccccc1 | 8.2% |
| CC1CCc2sc(-c3n[nH]c(=S)o3)cc2C1 (stereo not given) | 35.3% |
| Cc1ccc(Cl)cc1NC(=O)COC(=O)c1ccccc1O | 6.8% |
| COc1cc2c(cc1OC)C(c1ccc([N+](=O)[O-])cc1)N(C(C)=O)CC2 (stereo not given) | -4% (active) |
| C=CCn1c(N2CCCCCC2)nc2c1c(=O)n(C)c(=O)n2C | 15.6% |
